Measurements from ChEMBL document CHEMBL4513146, “CO-ADD screening of Karazin Kharkiv National University (Ukraine) compounds”.
Measured potencies and affinities stand elsewhere.

Assays:
[1] = test system: Klebsiella pneumoniae; settings: Concentration 32 ug.mL-1;; ASSAY_TEST Inhibition of Bacterial Growth; detection method Absorption (OD600); MEDIA CAMHB; plate type 384well; NBS; CORNING #3640; time 18 hr
[2] = test system: Candida albicans; settings: Concentration 32 ug.mL-1; ASSAY_TEST Inhibition of Fungal Growth; detection method Absorption (OD530)
[3] = test system: Cryptococcus neoformans; settings: Concentration 32 ug.mL-1; ASSAY_TEST Inhibition of Fungal Growth; detection method Resazurin; Absorption (OD600-OD570); plate type 384well; NBS; CORNING #3640

Row | SMILES | Inhibition [1] | Inhibition [2] | Inhibition [3]
1 | COc1ccc(NC(=O)CSc2nnc3c(=O)n(-c4ccccc4)ccn23)cc1 | 0.2% | 2.88% | -4.81%
2 | COC(=O)c1ccc(NC(=O)Cn2nc3c(Oc4ccccc4)nccn3c2=O)cc1 | -0.72% | 3.86% | -10.09%
3 | COc1cccc(-n2ccn3c(SCC(=O)c4c[nH]c5ccc(OC)cc45)nnc3c2=O)c1 | 12.06% | 5.77% | -34.12%
4 | Cc1ccc(NC(=O)Cn2nc3ccc(C(=O)NCc4ccccc4)cn3c2=O)c(Br)c1 | -0.66% | 7.92% | -19.22%
5 | COC(=O)c1cccc(NC(=O)Cn2nc3ccc(-c4ccccc4)nn3c2=O)c1 | -4.82% | 4.96% | -15.91%
6 | CCC(Sc1nnc2c(=O)n(-c3cccc(OC)c3)ccn12)C(=O)Nc1cc(OC)ccc1OC (stereo not drawn) | 1.63% | 1.95% | -10.37%
7 | COc1ccc(CN(c2ccc(OC)cc2)S(=O)(=O)c2ccc3nnc(C)n3c2)cc1 | 9.27% | 0.4% | -1.1%
8 | O=C(Cn1nc2c(Oc3ccc(Cl)cc3)nccn2c1=O)Nc1ccc2c(c1)OCO2 | 8.17% | 2.32% | -10.77%
9 | Cc1ccc(NC(=O)Cn2nc3ccc(-c4ccc(Cl)cc4)nn3c2=O)cc1F | 2.59% | -1.16% | -2.55%
10 | O=C(Cn1nc2ccc(-c3ccccc3)nn2c1=O)N1CCN(c2ccc(F)cc2)CC1 | 3.94% | -0.37% | -5.73%
11 | Cc1c(Cl)cccc1NC(=O)Cn1nc2c(SCc3ccccc3)nccn2c1=O | 1.96% | 2.12% | -7.14%
12 | O=C(Cn1nc2c(N3CCOCC3)nccn2c1=O)NCc1cccs1 | 15.07% | 2.44% | -8.25%
13 | Cc1cc2nn(CC(=O)Nc3cc(F)ccc3F)c(=O)n2c(Nc2ccc(C)c(F)c2)n1 | 8.03% | 1.75% | -8.46%
14 | O=c1n(Cc2cccc(Br)c2)nc2ccc(-c3ccccc3)nn12 | 10.27% | 5.28% | -13.38%
15 | Cc1nnc2ccc(S(=O)(=O)N(Cc3ccc(F)cc3)c3cc(F)cc(F)c3)cn12 | 9.19% | 0.51% | -14.68%
16 | Cc1cccc(NC(=O)Cn2nc3c(SCc4ccc(Cl)cc4)nccn3c2=O)c1C | 15.65% | 5.99% | -31.05%
17 | CCC(Sc1nnc2c(=O)n(-c3ccccc3)ccn12)C(=O)Nc1cc(F)ccc1F (stereo not drawn) | 10.28% | 0.38% | -17.31%
18 | CC(C)c1nnc2c(SCC(=O)Nc3cccc(Br)c3)nc3ccccc3n12 | 2.52% | 2.36% | -16.07%
19 | CCc1ccccc1Sc1nccn2c(=O)n(CC(=O)Nc3ccc(OC)c(Cl)c3)nc12 | 5.33% | 13.19% | 0.67%
20 | O=C(NCc1ccccc1)c1ccc2nn(CC(=O)N3CCN(c4ccc(F)cc4)CC3)c(=O)n2c1 | -0.37% | 5.32% | -7.39%
21 | CCc1nnc2c(S(=O)(=O)N(Cc3cccc(OC)c3)c3cccc(C)c3)cccn12 | 0.84% | 7.06% | -5.34%
